About 83,000 compounds went through this panel and 20% of them were active in at least one assay; those are over-represented in the sample as a whole.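 96-well plates, one dose, 48 hours. Percent growth reported; active if below 10.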 A number with no mark means an inactive call. Calls of active or inactive are those of the source.

Test systems include SK-MEL-2 melanoma; EKVX NSCLC; SN12C renal; UO-31 renal; TK-10 renal; ACHN renal; CAKI-1 renal; A498 renal; CCRF-CEM leukemia; MOLT-4 leukemia; SR leukemia; RPMI-8226 leukemia; OVCAR-8 ovarian; OVCAR-5 ovarian; SK-OV-3 ovarian; IGROV1 ovarian; HS 578T breast; NCI/ADR-RES ovarian; OVCAR-3 ovarian; OVCAR-4 ovarian.
What all share (assay): NCI-60 one-dose screen, 48 h (100 = growth as untreated, 0 = no growth, -100 = all killed)
What all share (details): 10 µM unless noted

Consider `O/N=C/c1ccncc1`, for which the growth in the assay with SK-MEL-2 melanoma is 112%; with EKVX NSCLC it was 100%; in the assay on SN12C renal it was 121%; with UO-31 renal, 102%; in the assay on TK-10 renal, 100%; in the assay with ACHN renal, 109%. The growth with CAKI-1 renal is 84.3%; in the assay on A498 renal, 101%; with CCRF-CEM leukemia, 95.5%; in the assay on MOLT-4 leukemia it was 111%; in the assay with SR leukemia, 107%; in the assay on RPMI-8226 leukemia, 94%. Also, the growth is 107% in the assay on OVCAR-8 ovarian; 116% in the assay with OVCAR-5 ovarian; 100% in the assay on SK-OV-3 ovarian; 114% in the assay on IGROV1 ovarian; 107% in the assay with HS 578T breast; 105% with NCI/ADR-RES ovarian.
As for `CCOc1cc(/C=N\NC(=O)C[N+](C)(C)C)ccc1O`, the growth in the assay on SK-MEL-2 melanoma is 115%; with EKVX NSCLC it was 98.7%; in the assay on SN12C renal, 109%; with UO-31 renal it was 113%; in the assay on TK-10 renal, 105%; with ACHN renal it was 103%. Also, the growth was 95.9% with CAKI-1 renal; 115% in the assay with A498 renal; 98.5% in the assay with CCRF-CEM leukemia; 28.5% in the assay with MOLT-4 leukemia; 14.3% in the assay on SR leukemia; 94% with RPMI-8226 leukemia. In addition, the growth with OVCAR-8 ovarian was 113%; with OVCAR-5 ovarian, 101%; with SK-OV-3 ovarian it was 105%; with IGROV1 ovarian, 118%; with OVCAR-3 ovarian, 116%; in the assay with HS 578T breast, 117%. Also, the growth in the assay on NCI/ADR-RES ovarian was 103%.
Take `COc1ccccc1CNCCCN1C(=O)c2ccc3c4c(ccc(c24)C1=O)C(=O)N(CCCCNCCCN)C3=O`: the growth was -46.1% (active) with SK-MEL-2 melanoma; 48.1% in the assay on EKVX NSCLC; -80.2% (active) in the assay on SN12C renal; 48.3% in the assay with UO-31 renal; 36.7% in the assay on TK-10 renal; 28.1% with ACHN renal. Besides, the growth with CAKI-1 renal is 94.1%; with A498 renal it was 87.9%; in the assay with CCRF-CEM leukemia, 2.26% (active); in the assay on MOLT-4 leukemia, -21.7% (active); in the assay with SR leukemia, 11.3%; in the assay with RPMI-8226 leukemia it was 10.6%. The growth in the assay with OVCAR-8 ovarian was -16% (active); in the assay on OVCAR-5 ovarian it was 69.8%; with OVCAR-4 ovarian, -90.4% (active); in the assay with SK-OV-3 ovarian, 56.9%; with OVCAR-3 ovarian it was -30.4% (active); in the assay on HS 578T breast, 31.5%. For the same molecule, in the assay on NCI/ADR-RES ovarian, the growth is 72.6%.
As to `Nc1c(C(=O)C[C@@H](N)CO)ccc2c1C(=O)CCO2`, the growth is 46.8% in the assay on SK-MEL-2 melanoma; 97.8% with EKVX NSCLC; 32.7% in the assay on SN12C renal; 45.5% with UO-31 renal; 71.4% in the assay with TK-10 renal; 45.6% in the assay with ACHN renal. The growth was 29.8% in the assay on CAKI-1 renal; -37.5% (active) in the assay with A498 renal; 20.6% with CCRF-CEM leukemia; 33.4% in the assay on MOLT-4 leukemia; 30.7% with SR leukemia; 19.2% with RPMI-8226 leukemia. Also, the growth with OVCAR-8 ovarian was 35.8%; in the assay with OVCAR-5 ovarian, 72.8%; in the assay with OVCAR-4 ovarian, 86.4%; with IGROV1 ovarian, 51.4%; with OVCAR-3 ovarian, 23.5%; with HS 578T breast, 110%. For the same molecule, in the assay with NCI/ADR-RES ovarian, the growth was 61.2%.
For the molecule `NC(=O)N/N=C\c1ccc([N+](=O)[O-])o1`, the growth with SK-MEL-2 melanoma is 114%; with EKVX NSCLC, 75.2%; in the assay on SN12C renal, 104%; in the assay on UO-31 renal, 85.2%; with TK-10 renal, 113%; with ACHN renal it was 98.8%. The growth was 86.9% in the assay with CAKI-1 renal; 90.1% in the assay with A498 renal; 19.9% in the assay on CCRF-CEM leukemia; 103% with MOLT-4 leukemia; 96.1% in the assay with SR leukemia; 86% with RPMI-8226 leukemia. Moreover, the growth in the assay on OVCAR-8 ovarian is 97.6%; with OVCAR-5 ovarian, 103%; in the assay with SK-OV-3 ovarian, 114%; in the assay on IGROV1 ovarian, 105%; in the assay with OVCAR-3 ovarian, 109%; with HS 578T breast, 79.2%. Moreover, the growth with NCI/ADR-RES ovarian is 95.1%.
In the case of `Cc1ccc(OC2=C(C#N)C(=N)N3C(=NN2)Sc2c(C)ccc(C)c23)cc1`, the growth with SK-MEL-2 melanoma is 121%; with EKVX NSCLC, 91.5%; with SN12C renal, 106%; with UO-31 renal it was 82.7%; with TK-10 renal, 129%; in the assay on ACHN renal it was 99%. Moreover, the growth in the assay on CAKI-1 renal was 86%; in the assay with A498 renal, 94.9%; with CCRF-CEM leukemia, 94.9%; in the assay on MOLT-4 leukemia it was 89.1%; with SR leukemia, 98.2%; in the assay with RPMI-8226 leukemia it was 105%. Further, the growth was 104% with OVCAR-8 ovarian; 128% with OVCAR-5 ovarian; 96.2% in the assay with SK-OV-3 ovarian; 87.7% in the assay on IGROV1 ovarian; 107% with HS 578T breast.
For `COc1cc(NCCC2CCCCN2)c2ncccc2c1OC` (stereo not drawn), the growth in the assay with SK-MEL-2 melanoma was 50.5%; with EKVX NSCLC, 114%; in the assay with SN12C renal, 81.6%; with UO-31 renal, 65.3%; in the assay with TK-10 renal, 104%; in the assay on ACHN renal, 82.9%. Moreover, the growth in the assay with CAKI-1 renal is 100%; in the assay on A498 renal, 113%; with CCRF-CEM leukemia, 47.2%; in the assay with MOLT-4 leukemia, 43%; with SR leukemia, 73.8%; in the assay with RPMI-8226 leukemia, 68.2%. The growth was 62.7% in the assay with OVCAR-8 ovarian; 115% in the assay with OVCAR-5 ovarian; 36.8% with OVCAR-4 ovarian; 116% in the assay with SK-OV-3 ovarian; 4.97% (active) in the assay on OVCAR-3 ovarian; 86.6% in the assay with HS 578T breast. For the same molecule, in the assay on NCI/ADR-RES ovarian, the growth is 81.7%.
With `Cc1ccccc1C1CC(=O)c2ccccc2C1C` (stereo not drawn), the growth with SK-MEL-2 melanoma was 120%; in the assay with EKVX NSCLC, 101%; with SN12C renal, 99.1%; in the assay with UO-31 renal, 82.1%; in the assay with TK-10 renal it was 105%; in the assay on ACHN renal, 108%. In addition, the growth is 106% in the assay on CAKI-1 renal; 88.5% with A498 renal; 95.2% with CCRF-CEM leukemia; 93.5% with MOLT-4 leukemia; 78.7% in the assay with SR leukemia; 93.8% with RPMI-8226 leukemia. The growth in the assay on OVCAR-8 ovarian was 106%; in the assay on OVCAR-5 ovarian, 97.2%; with SK-OV-3 ovarian, 105%; with IGROV1 ovarian it was 123%; with HS 578T breast, 98.9%; in the assay on NCI/ADR-RES ovarian it was 108%.

Values taken from PubChem BioAssay (NCI).
